# Measurements from PubChem BioAssay AID1611 (NINDS Approved Drug Screening Program, 2009).
# Test: inducers of human heat shock response, cell-based, HSE luciferase (AID 1611)
# Conditions: human cells, HSE-luciferase heat shock reporter; stronger effect = higher value
row,SMILES,fold change
1,CCCC(CCC)C(=O)O,0.91
2,Cn1c(=O)[nH]c2ncn(C)c2c1=O,1.88
3,N[C@@H]1CONC1=O,1.23
4,CC(C)(C)NC[C@@H](O)COc1nsnc1N1CCOCC1,0.87
5,CC12CC3CC(C)(C1)CC(N)(C3)C2,0.96
6,Cc1ccccc1OCC(O)CO (stereo not given),0.73
7,O=c1cc[nH]c(=S)[nH]1,0.78
8,COC(=O)C(N)CS (stereo not given),0.85
9,CCOc1ccc(Cc2nccc3cc(OCC)c(OCC)cc23)cc1OCC,1.35
10,CO[C@H]1C[C@H](O[C@H]2[C@H](C)[C@@H](OC3O[C@H](C)C[C@H](N(C)C)[C@H]3O)[C@@H](C)C[C@]3(CO3)C(=O)[C@H](C)[C@@H](O)[C@@H](C)[C@@H](C)OC(=O)[C@@H]2C)O[C@@H](C)[C@@H]1O (stereo not given in full),0.75
11,CSc1ccc2c(c1)N(CCC1CCCCN1C)c1ccccc1S2 (stereo not given),0.58
12,CCN(CC)C(=O)c1cccc(C)c1,0.91
13,CCC(=O)c1ccc2c(c1)N(CC(C)N(C)C)c1ccccc1S2 (stereo not given),0.88
14,Cn1c(=O)c2c(ncn2CC(O)CO)n(C)c1=O (stereo not given),1.13
15,CC(C)CC(NC(=O)CCN)C(=O)O (stereo not given),1.04
16,CCN(CC)CCOC(=O)c1ccc(N)cc1,0.94
17,CCCCOc1ccc(CC(=O)NO)cc1,0.79
18,CN[C@@H]1[C@H](OC2[C@H](O[C@H]3[C@H](O)[C@@H](O)[C@H](N=C(N)N)[C@@H](O)[C@@H]3N=C(N)N)O[C@@H](C)[C@]2(O)C=O)O[C@@H](CO)[C@H](O)[C@H]1O (stereo not given in full),1.17
19,O=C(O)c1ccccc1O,0.73
20,CCN(CC)CCOC(=O)C1(C2CCCCC2)CCCCC1,0.64

row,SMILES,fold change
1,CC(=O)OCC(=O)[C@@]1(O)CCC2C3CCC4=CC(=O)CC[C@]4(C)C3C(=O)C[C@@]21C (stereo not given in full),0.62
2,CO[C@@H]1[C@@H](OC(N)=O)[C@@H](O)[C@H](Oc2ccc3c(O)c(NC(=O)c4ccc(O)c(CC=C(C)C)c4)c(=O)oc3c2C)OC1(C)C,1.06
3,CCc1cccc2c3c([nH]c12)C(CC)(CC(=O)O)OCC3 (stereo not given),1.02
4,CCCCc1oc2ccccc2c1C(=O)c1cc(I)c(OCCN(CC)CC)c(I)c1,0.84
5,CCN(CC)CCNC(=O)c1cc(Br)c(N)cc1OC,1.36
6,C#CCN(C)Cc1ccccc1,1.01
7,Nc1c(Br)cc(Br)cc1CNC1CCC(O)CC1 (stereo not given),1.19
8,CC(C)(C)NCC(O)c1cc(O)cc(O)c1 (stereo not given),0.99
9,CC(C)NCC(O)COc1ccc(CC(N)=O)cc1 (stereo not given),0.76
10,Nc1ccc(S(=O)(=O)Nc2ccnn2-c2ccccc2)cc1,0.94
11,C[n+]1c2cc(N)ccc2cc2ccc(N)cc21,1.45
12,Cc1ccccc1N1C(=O)c2cc(S(N)(=O)=O)c(Cl)cc2NC1C (stereo not given),0.83
13,O=C1c2cccc(O)c2C(=O)c2c(O)cccc21,0.86
14,CC1(C)O[C@@H]2CC3C4C[C@H](F)C5=CC(=O)CC[C@]5(C)C4[C@@H](O)C[C@]3(C)[C@]2(C(=O)CO)O1 (stereo not given in full),1.35
15,NC(N)=NC(N)=Nc1ccccc1,0.95
16,O=C1NS(=O)(=O)c2ccccc21,0.91
17,N[C@@H](CCC(=O)N[C@@H](CS)C(=O)NCC(=O)O)C(=O)O,1.11
18,O=C1C(CCS(=O)c2ccccc2)C(=O)N(c2ccccc2)N1c1ccccc1 (stereo not given),0.91
19,CCN(CC)C(C)CN1c2ccccc2Sc2ccccc21 (stereo not given),1.55
20,CC(COc1ccccc1)NC(C)[C@H](O)c1ccc(O)cc1 (stereo not given in full),5.01
